# Measured values reported in the supplement of paper PMC4466140.
# Experiments:
# Test in all cases: SPOT peptide array binding signal intensity (averaged, normalized) (arbitrary units (background-subtracted, floor 0; scale differs between SH3 domains)); higher = stronger binding of the SH3 domain to the peptide
# AgAbp1 = biological target: AgAbp1
# How it was run: (§1)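 Peptides were synthetic 15-mers on cellulose membranes, with every cysteine replaced by serine. They were incubated overnight at 4°C with GST-SH3 domains from four yeast species at 10 μg/ml in TBS-based blocking buffer. Binding signal, the replicate-averaged normalized and background-subtracted spot intensity, is in arbitrary units that differ between domains.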
# AgBbc1 = biological target: AgBbc1
# How it was run: as §1
# AgBem1-D1 = biological target: AgBem1-D1
# How it was run: as §1
# AgBzz1-D1 = biological target: AgBzz1-D1
# How it was run: as §1
# AgBzz1-D2 = biological target: AgBzz1-D2
# How it was run: as §1
# AgCyk3 = biological target: AgCyk3
# How it was run: as §1
# AgFus1 = biological target: AgFus1
# How it was run: as §1
# AgHof1 = biological target: AgHof1
# How it was run: as §1
# AgHse1 = biological target: AgHse1
# How it was run: as §1
# AgLsb1 = biological target: AgLsb1
# How it was run: as §1
# AgLsb4 = biological target: AgLsb4
# How it was run: as §1
# AgMyo5 = biological target: AgMyo5
# How it was run: as §1
# AgNbp2 = biological target: AgNbp2
# How it was run: as §1
# AgRvs167 = biological target: AgRvs167
# How it was run: as §1
# AgSho1 = biological target: AgSho1
# How it was run: as §1
# AgSla1-D1-D2 = biological target: AgSla1-D1-D2
# How it was run: as §1
# AgSla1-D3 = biological target: AgSla1-D3
# How it was run: as §1
# CaAbp1-D1 = biological target: CaAbp1-D1
# How it was run: as §1
# CaAbp1-D2 = biological target: CaAbp1-D2
# How it was run: as §1
# CaBbc1 = biological target: CaBbc1
# How it was run: as §1
# CaBem1-D1 = biological target: CaBem1-D1
# How it was run: as §1
# CaBzz1-D1 = biological target: CaBzz1-D1
# How it was run: as §1
# CaBzz1-D2 = biological target: CaBzz1-D2
# How it was run: as §1
# CaCyk3 = biological target: CaCyk3
# How it was run: as §1
# CaFus1 = biological target: CaFus1
# How it was run: as §1
# CaHof1 = biological target: CaHof1
# How it was run: as §1
# CaHse1 = biological target: CaHse1
# How it was run: as §1
# CaLsb1 = biological target: CaLsb1
# How it was run: as §1
# CaLsb4 = biological target: CaLsb4
# How it was run: as §1
# CaMyo5 = biological target: CaMyo5
# How it was run: as §1
binder,measurement,setting,value
DKKTKPTPPPKPSHL,SPOT peptide array binding signal intensity,AgAbp1,1090
same,SPOT peptide array binding signal intensity,AgBbc1,24.8
same,SPOT peptide array binding signal intensity,AgBem1-D1,≤ 0
same,SPOT peptide array binding signal intensity,AgBzz1-D1,61
same,SPOT peptide array binding signal intensity,AgBzz1-D2,34.5
same,SPOT peptide array binding signal intensity,AgCyk3,1
same,SPOT peptide array binding signal intensity,AgFus1,6
same,SPOT peptide array binding signal intensity,AgHof1,18.5
same,SPOT peptide array binding signal intensity,AgHse1,≤ 0
same,SPOT peptide array binding signal intensity,AgLsb1,≤ 0
same,SPOT peptide array binding signal intensity,AgLsb4,≤ 0
same,SPOT peptide array binding signal intensity,AgMyo5,≤ 0
same,SPOT peptide array binding signal intensity,AgNbp2,≤ 0
same,SPOT peptide array binding signal intensity,AgRvs167,0.167
same,SPOT peptide array binding signal intensity,AgSho1,45
same,SPOT peptide array binding signal intensity,AgSla1-D1-D2,≤ 0
same,SPOT peptide array binding signal intensity,AgSla1-D3,2
same,SPOT peptide array binding signal intensity,CaAbp1-D1,1790
same,SPOT peptide array binding signal intensity,CaAbp1-D2,3130
same,SPOT peptide array binding signal intensity,CaBbc1,50.8
same,SPOT peptide array binding signal intensity,CaBem1-D1,≤ 0
same,SPOT peptide array binding signal intensity,CaBzz1-D1,1480
same,SPOT peptide array binding signal intensity,CaBzz1-D2,262
same,SPOT peptide array binding signal intensity,CaCyk3,≤ 0
same,SPOT peptide array binding signal intensity,CaFus1,≤ 0
same,SPOT peptide array binding signal intensity,CaHof1,0.75
same,SPOT peptide array binding signal intensity,CaHse1,8.5
same,SPOT peptide array binding signal intensity,CaLsb1,0.5
same,SPOT peptide array binding signal intensity,CaLsb4,≤ 0
same,SPOT peptide array binding signal intensity,CaMyo5,≤ 0
